Measurements reported in PubChem BioAssay (Tox21).
Results filed as inconclusive are left out. Calls of active or inactive are those of the source. Unless noted, the call rests on the fitted dose curve; in most records, active means well fitted curve in the direction sought with a large enough effect in the repeat runs; inconclusive means weak or mixed curves; inactive means no such curve, though single readings can be large; an effect the other way counts as inactive or inconclusive.

Columns and labels:
[1] = qHTS assay to identify small molecule antagonists of the estrogen receptor alpha (ER-alpha) signaling pathway using the BG1 cell line in the presence of 0.1 nM 17-beta-estradiol - cell viability counter screen (AID 1259241); further: nearly all actives have a fitted effect of over 40% in size; further: potency means the concentration at half of the fitted maximal effect
How it was run: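 Cytotoxicity counter-screen: live-cell protease activity measured by fluorescence (30 min reagent step) in the same wells. Cells were VM7Luc4E2 with endogenous ER-alpha and ERE-driven luciferase, treated 22 hr at 37C alongside 0.1 nM 17beta-estradiol final.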

[2] = biological target: Androgen receptor (Homo sapiens) (UniProt P10275); test: qHTS assay to identify small molecule antagonists of the androgen receptor (AR) signaling pathway using the MDA cell line in the presence of 0.5 nM R1881 (AID 1259243); further: nearly all actives have a fitted effect of over 50% in size; further: potency means the concentration at half of the fitted maximal effect
Androgen receptor (Homo sapiens), sequence (P10275 whole entry, looked up): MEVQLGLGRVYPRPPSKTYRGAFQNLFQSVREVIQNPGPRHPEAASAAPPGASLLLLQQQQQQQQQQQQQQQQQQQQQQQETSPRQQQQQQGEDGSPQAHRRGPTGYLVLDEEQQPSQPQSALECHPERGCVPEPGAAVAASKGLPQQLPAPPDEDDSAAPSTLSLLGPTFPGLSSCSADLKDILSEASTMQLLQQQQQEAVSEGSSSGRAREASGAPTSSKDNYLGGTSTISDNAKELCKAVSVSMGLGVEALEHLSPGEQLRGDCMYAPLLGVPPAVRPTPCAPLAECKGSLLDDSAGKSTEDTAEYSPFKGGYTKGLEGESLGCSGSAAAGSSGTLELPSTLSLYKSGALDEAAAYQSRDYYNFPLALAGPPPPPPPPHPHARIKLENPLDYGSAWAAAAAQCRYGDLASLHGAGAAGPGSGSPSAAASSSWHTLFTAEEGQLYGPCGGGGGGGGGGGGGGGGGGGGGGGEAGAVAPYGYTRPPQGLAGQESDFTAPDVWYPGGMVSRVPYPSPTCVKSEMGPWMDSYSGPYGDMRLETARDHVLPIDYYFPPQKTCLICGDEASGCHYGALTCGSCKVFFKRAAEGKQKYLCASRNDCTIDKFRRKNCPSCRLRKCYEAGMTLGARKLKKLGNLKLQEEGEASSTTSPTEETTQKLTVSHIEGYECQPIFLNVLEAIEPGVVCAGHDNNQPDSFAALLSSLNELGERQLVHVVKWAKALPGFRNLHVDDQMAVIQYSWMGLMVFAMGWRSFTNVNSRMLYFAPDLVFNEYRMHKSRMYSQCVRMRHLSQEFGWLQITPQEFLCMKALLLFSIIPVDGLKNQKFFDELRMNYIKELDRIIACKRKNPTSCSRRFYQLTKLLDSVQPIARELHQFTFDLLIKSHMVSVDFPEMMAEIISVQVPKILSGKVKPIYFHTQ
How it was run: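 Cells: MDA-kb2 (MMTV-luc). Stimulus: 0.5 nM R1881. Time: 16 hr, 37C, no CO2. Detection: ONE-Glo luminescence after 30 min at RT.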

[3] = biological target: Estrogen receptor (Homo sapiens) (UniProt P03372); test: qHTS assay to identify small molecule antagonists of the estrogen receptor alpha (ER-alpha) signaling pathway using the BG1 cell line in the presence of 0.1 nM 17-beta-estradiol (AID 1259244); further: nearly all actives have a fitted effect of over 50% in size; further: potency means the concentration at half of the fitted maximal effect
Estrogen receptor (Homo sapiens), sequence (P03372 whole entry, looked up): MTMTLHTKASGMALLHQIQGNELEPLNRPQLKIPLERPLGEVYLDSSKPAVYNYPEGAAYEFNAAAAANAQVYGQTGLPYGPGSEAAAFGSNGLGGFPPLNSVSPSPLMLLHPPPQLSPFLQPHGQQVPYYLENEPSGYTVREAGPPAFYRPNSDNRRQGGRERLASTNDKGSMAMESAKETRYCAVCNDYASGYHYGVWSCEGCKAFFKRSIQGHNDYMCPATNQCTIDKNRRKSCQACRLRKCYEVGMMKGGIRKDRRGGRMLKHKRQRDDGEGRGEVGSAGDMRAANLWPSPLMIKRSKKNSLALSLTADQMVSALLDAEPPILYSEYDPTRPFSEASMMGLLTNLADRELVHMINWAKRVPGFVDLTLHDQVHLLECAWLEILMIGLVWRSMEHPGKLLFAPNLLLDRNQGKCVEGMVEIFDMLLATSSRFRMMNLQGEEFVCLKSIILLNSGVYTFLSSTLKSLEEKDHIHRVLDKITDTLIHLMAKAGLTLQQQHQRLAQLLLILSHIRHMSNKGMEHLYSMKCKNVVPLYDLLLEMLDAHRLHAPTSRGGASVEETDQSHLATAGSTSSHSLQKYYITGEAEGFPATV
How it was run: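 Seeding of stripped-serum-adapted VM7Luc4E2 cells, 24 h attachment, compound transfer, then 0.1 nM final 17beta-estradiol; after 22 h incubation, ONE-Glo reagent and luminescence reading.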

[4] = qHTS assay to identify small molecule HDAC inhibitors (AID 1259364);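 further: wild-type HCT-116 cells with endogenous class I/II HDAC activity; top concentration of the series differs between compounds; nearly all actives have a fitted effect of over 45% in size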
How it was run: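 After a 2 hr compound incubation (37C, 5% CO2), HCT-116 cells seeded at 1,500/well the day before received HDAC-Glo reagent; signal read as luminescence after 30 min at room temperature.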

[5] = qHTS assay to identify small molecule HDAC inhibitors - cell viability counter screen (AID 1259365); further: nearly all actives have a fitted effect of over 50% in size; further: potency means the concentration at half of the fitted maximal effect
How it was run: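 CellTiter-Glo luminescence (30 min, room temperature) reported viability after a 2 h compound exposure at 37 C. Cells: wild-type HCT-116, 1,500 per well, seeded the night before.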

[6] = qHTS assay to identify small molecule agonists of the sonic hedgehog signaling (Shh) pathway - cell viability counter screen (AID 1259366); further: nearly all actives have a fitted effect of over 50% in size; further: potency means the concentration at half of the fitted maximal effect
How it was run: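 Cytotoxicity counter screen: CellTiter-Fluor reagent added after 23 h compound exposure, then 1 h at 37C and fluorescence read. Cells were 3T3 Gli1-Luc, seeded 2,000 per well and dosed 4 h post-plating.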

[7] = qHTS assay to identify small molecule antagonists of the sonic hedgehog signaling (Shh) pathway - cell viability counter screen (AID 1259367); further: nearly all actives have a fitted effect of over 55% in size; further: potency means the concentration at half of the fitted maximal effect
How it was run: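 CellTiter-Fluor signal in conditioned medium-stimulated 3T3 Gli1-Luc cells, 23 hr compound exposure, 37C.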

[8] = qHTS assay to identify small molecule agonists of the sonic hedgehog signaling (Shh) pathway (AID 1259368; calls by dose curve;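 further: NIH/3T3-derived 3T3Gli1-Luc cells carrying a stable Gli1-driven firefly luciferase reporter; series mostly up to about 92 µM; nearly all actives have a fitted effect of over 15% in size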)
How it was run: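 Stable NIH/3T3 Gli1-Luc reporter clone; 24 hr cpd exposure after a 4 hr settling period; luminescence endpoint.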

[9] = qHTS assay to identify small molecule antagonists of the sonic hedgehog signaling (Shh) pathway (AID 1259369; calls by dose curve; further: nearly all actives have a fitted effect of over 45% in size; further: potency means the concentration at half of the fitted maximal effect)
How it was run: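 Gli1 transcriptional reporter (firefly Luc) in NIH/3T3 background, conditioned-medium activated. 24hr exposure, luminescence endpoint.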

[10] = biological target: Estrogen receptor beta (Homo sapiens) (UniProt Q92731); test: qHTS assay to identify small molecule agonists of the estrogen receptor beta (ER-beta) signaling pathway (AID 1259377; active means well fitted activation curve with a large enough effect in the signal ratio in the repeat runs, not every such curve was filed as active; the % refers to the signal ratio)
Estrogen receptor beta (Homo sapiens), sequence (Q92731 whole entry, looked up): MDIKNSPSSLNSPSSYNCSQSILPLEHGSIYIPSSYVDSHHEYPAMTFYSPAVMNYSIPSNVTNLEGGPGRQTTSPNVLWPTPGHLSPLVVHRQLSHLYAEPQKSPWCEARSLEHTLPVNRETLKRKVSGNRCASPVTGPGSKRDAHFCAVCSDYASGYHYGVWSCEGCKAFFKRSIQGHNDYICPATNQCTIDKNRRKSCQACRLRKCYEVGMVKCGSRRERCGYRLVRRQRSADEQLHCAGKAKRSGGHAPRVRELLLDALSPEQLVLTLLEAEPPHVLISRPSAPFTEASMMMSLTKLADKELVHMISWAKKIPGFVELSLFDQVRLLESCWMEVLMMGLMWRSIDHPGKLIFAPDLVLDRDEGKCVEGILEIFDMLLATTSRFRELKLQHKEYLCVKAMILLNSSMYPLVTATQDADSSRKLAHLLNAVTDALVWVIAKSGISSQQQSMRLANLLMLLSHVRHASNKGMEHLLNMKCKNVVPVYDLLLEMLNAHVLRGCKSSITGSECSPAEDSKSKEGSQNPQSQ
How it was run: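 Ratiometric beta-lactamase FRET read-out came after 2 h substrate loading at room temperature. It followed 16 h compound treatment at 37C of GripTite HEK293T cells carrying a UAS-bla reporter, plated in 2% charcoal-stripped FBS medium.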

[11] = biological target: Estrogen receptor beta (Homo sapiens) (UniProt Q92731); test: qHTS assay to identify small molecule antagonists of the estrogen receptor beta (ER-beta) signaling pathway (AID 1259378; active means well fitted inhibition curve with a large enough effect in the signal ratio in the repeat runs, not every such curve was filed as active; the % refers to the signal ratio; further: potency means the concentration at half of the fitted maximal effect)
How it was run: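 Antagonist mode: compounds added to beta-lactamase reporter HEK293T ER-beta-UAS cells stimulated with E2 (1nM final), 16 hr at 37C. LiveBLAzer B/G FRET substrate, 2 hours room temperature, fluorescence read-out.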

[12] = qHTS assay to identify small molecule agonists of the androgen receptor (AR) signaling pathway in the presence of an antagonist - cell viability counter screen (AID 1259379); further: nearly all actives have a fitted effect of over 25% in size; further: potency means the concentration at half of the fitted maximal effect
How it was run: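 Counter screen for cell viability run in parallel with the AR agonist-mode luciferase assay. MDA-kb2 cells were co-treated with nilutamide (3.0uM final) and compounds, then incubated 16 hr at 37C, and CellTiter-Fluor fluorescence was measured.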

[13] = qHTS assay to identify small molecule agonists of the estrogen receptor beta (ER-beta) signaling pathway - cell viability counter screen (AID 1259380); further: nearly all actives have a fitted effect of over 30% in size; further: potency means the concentration at half of the fitted maximal effect
How it was run: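 In this qHTS counter screen, HEK293T cells carrying an ER-beta/UAS beta-lactamase reporter, grown in 2% charcoal-stripped FBS, received compound for 16 hr; ATP-based CellTiter-Glo luminescence was then read after 30 min at room temperature.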

[14] = qHTS assay to identify small molecule antagonists of the estrogen receptor beta (ER-beta) signaling pathway - cell viability counter screen (AID 1259382); further: nearly all actives have a fitted effect of over 55% in size; further: potency means the concentration at half of the fitted maximal effect
How it was run: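 HEK293T ER-beta-UAS-bla, 2% charcoal-stripped FBS; compounds + 1nM E2 16 hr 37C; CellTiter-Glo luminescence, 30 min RT.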

[15] = biological target: Estrogen receptor (Homo sapiens) (UniProt P03372); test: qHTS assay to identify small molecule agonists of the estrogen receptor alpha (ER-alpha) signaling pathway in the presence of an antagonist (AID 1259383; calls by dose curve; further: top concentration of the series differs between compounds; nearly all actives have a fitted effect of over 15% in size)
How it was run: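 ER-alpha agonism measured under antagonist challenge: 10.0nM ICI-182,780 (final) plus compound, 15 concentrations, 22hr, VM7Luc4E2 ERE-luciferase cells. Read by luminescence.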

[16] = qHTS assay to identify small molecule agonists or antagonists of the thyroid stimulating hormone receptor (TSHR) signaling pathway - wild type cell line counter screen (AID 1259384; calls by dose curve)
How it was run: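 Counter screen in untransfected Hek293: compounds (15-point titration, triplicate) plus phosphodiesterase inhibitor Ro20-1724 added after 18 h plating; 30 min RT. Intracellular cAMP via competitive d2/cryptate immunoassay, 1 h incubation.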

[17] = biological target: Thyrotropin receptor (Homo sapiens) (UniProt P16473); test: qHTS assay to identify small molecule antagonists of the thyroid stimulating hormone receptor (TSHR) signaling pathway (AID 1259385; calls by dose curve; further: nearly all actives have a fitted effect of over 20% in size; further: potency means the concentration at half of the fitted maximal effect)
Thyrotropin receptor (Homo sapiens), sequence (P16473 whole entry, looked up): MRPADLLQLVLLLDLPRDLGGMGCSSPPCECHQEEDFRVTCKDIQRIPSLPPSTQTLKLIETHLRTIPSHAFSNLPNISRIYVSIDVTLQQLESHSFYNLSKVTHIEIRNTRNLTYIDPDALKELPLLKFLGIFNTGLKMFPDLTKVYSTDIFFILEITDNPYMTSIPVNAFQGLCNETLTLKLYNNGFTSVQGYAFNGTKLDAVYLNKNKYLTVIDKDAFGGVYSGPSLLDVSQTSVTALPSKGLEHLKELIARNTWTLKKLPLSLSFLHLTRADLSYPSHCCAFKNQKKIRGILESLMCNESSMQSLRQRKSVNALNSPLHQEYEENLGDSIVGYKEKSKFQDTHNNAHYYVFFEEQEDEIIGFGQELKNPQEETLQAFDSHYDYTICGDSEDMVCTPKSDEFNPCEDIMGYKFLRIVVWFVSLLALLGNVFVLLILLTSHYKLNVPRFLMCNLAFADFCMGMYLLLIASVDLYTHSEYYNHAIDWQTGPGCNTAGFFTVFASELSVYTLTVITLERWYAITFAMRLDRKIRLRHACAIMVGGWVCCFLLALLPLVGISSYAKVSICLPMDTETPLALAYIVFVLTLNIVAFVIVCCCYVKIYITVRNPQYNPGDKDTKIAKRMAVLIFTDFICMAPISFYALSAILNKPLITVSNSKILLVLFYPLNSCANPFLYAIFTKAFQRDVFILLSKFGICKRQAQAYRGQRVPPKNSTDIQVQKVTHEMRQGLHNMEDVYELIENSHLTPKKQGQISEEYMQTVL
How it was run: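 Antagonist mode: compound-treated TSHR-expressing HEK293 cells were stimulated with 1.5 ng/mL TSH (final) in presence of Ro20-1724 for 30 min at RT. HTRF cAMP detection after 1 h; each compound tested at 15 concentrations, triplicate.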

[18] = qHTS assay to identify small molecule antagonists of the androgen receptor (AR) signaling pathway using the MDA cell line in the presence of 0.5 nM R1881 - cell viability counter screen (AID 1259242); further: nearly all actives have a fitted effect of over 45% in size
How it was run: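 Human breast carcinoma MDA-kb2 cells, cultured without CO2, receive compounds alongside 0.5 nM (final) R1881 agonist. After 16 hr at 37C, viability is taken as live-cell protease signal.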

[19] = biological target: Androgen receptor (Homo sapiens) (UniProt P10275); test: qHTS assay to identify small molecule agonists of the androgen receptor (AR) signaling pathway in the presence of an antagonist (AID 1259381; calls by dose curve; further: nearly all actives have a fitted effect of over 15% in size)
How it was run: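 AR antagonist background: nilutamide 3.0uM final. Cell line: MDA-kb2, MMTV-driven luciferase, responsive to both AR and GR. Exposure 16hr, 37C, no CO2; ONE-Glo luminescence.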

[20] = qHTS assay to identify small molecule phospholipidosis (PLD) inducers (AID 1259344; active means well fitted curve in the direction sought with a large enough effect; an effect the other way counts as inactive or inconclusive)
How it was run: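 Accumulated phospholipid, stained red by LipidTOX during 24 h compound treatment of HepG2 cells at 37 C, is quantified from images as pit number and intensity, normalised per cell using Hoechst-stained nuclei.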
On the % scale 0 is the no-effect control and ±100 the full control effect.

O=C(O)c1ccc(Cl)c(Cl)c1
inactive: Potency [1] | Potency [2] | Potency [3] | Potency [4] | Potency [5] | Potency [6] | Potency [7] | Potency [8] | Potency [9] | Potency [10] | Potency [11] | Potency [12] | Potency [13] | Potency [14] | Potency [15] | outcome [16] | Potency [17]

Cc1oc(-c2ccccc2)nc1CCC(=O)c1ccc(CC2SC(=O)NC2=O)cc1 (configuration not stated)
inactive: Potency [1] | Potency [18] | Potency [4] | Potency [5] | Potency [8] | Potency [9] | outcome [16] | Potency [17]
active: Potency [13] 6.68 µM

Oc1ccc(C2(c3ccc(O)cc3)CC3CC2C2CCCC32)cc1 (configuration not stated)
active: Potency [2] 52.3 µM | Potency [3] 0.117 µM | Potency [6] 58.7 µM | Potency [9] 20.8 µM
inactive: Potency [1] | Potency [4] | Potency [5] | Potency [8] | Potency [19] | Potency [15]

COC(=O)c1cc(Cl)ccc1OC
inactive: Potency [1] | Potency [3] | Potency [4] | Potency [5] | Potency [6] | Potency [7] | Potency [8] | Potency [9] | Potency [12] | Potency [13] | Potency [14] | Potency [15] | outcome [16] | Potency [17]

CSc1ccc2c(c1)C(N1CCN(C)CC1)Cc1ccccc1S2 (configuration not stated)
active: Potency [6] 23.7 µM | Potency [9] 15 µM | Potency [13] 16.8 µM | Potency [14] 16.8 µM
inactive: Potency [1] | Potency [3] | Potency [4] | Potency [5] | Potency [8] | Potency [15]

COc1cc(-c2nc(NC(=O)c3cc4cc(C)cc(C)c4n3CC(=O)O)sc2CCC2CCCCC2)c(OC)cc1Cl
inactive: Potency [1] | Potency [3] | Potency [4] | Potency [6] | Potency [8] | Potency [10] | Potency [15]
active: Potency [5] 25 µM | Potency [12] 56 µM | Potency [14] 39.7 µM

Cc1ccc(O)c2ncccc12
inactive: Potency [1] | Potency [20] | Potency [4] | Potency [8] | Potency [15] | outcome [16] | Potency [17]
active: Potency [2] 10.6 µM | Potency [3] 11.9 µM | Potency [6] 1.33 µM | Potency [7] 1.33 µM | Potency [9] 0.531 µM

CCN(Cc1cccnc1)C(=O)c1cccc(Cl)c1[C@]1(C)C(=O)N(Cc2ccc(OC)cc2OC)c2ccc(Cl)cc21
active: Potency [2] 57.1 µM | Potency [3] 64.1 µM | Potency [9] 28.6 µM | Potency [11] 8.07 µM
inactive: Potency [1] | Potency [4] | Potency [5] | Potency [8] | Potency [10] | Potency [19] | Potency [14] | Potency [15] | outcome [16] | Potency [17]

Fc1ccc(C(c2ccc(F)cc2)N2CCN(C/C=C/c3ccccc3)CC2)cc1
active: Potency [11] 16.8 µM
inactive: Potency [1] | Potency [3] | Potency [4] | Potency [5] | Potency [6] | Potency [7] | Potency [8] | Potency [9] | Potency [10] | Potency [15] | outcome [16] | Potency [17]

CCOC(=O)O[C@H](C)OC(=O)c1ccc2c(c1)cc(C(=O)NC1CCN(C(C)C)CC1)n2Cc1cc(-c2ccc(Cl)s2)on1
inactive: Potency [4] | Potency [8] | Potency [15]
active: Potency [1] 64.1 µM | Potency [3] 64.1 µM | Potency [5] 50.9 µM | Potency [6] 12.8 µM | Potency [7] 20.3 µM | Potency [9] 9.05 µM | Potency [12] 45.4 µM | Potency [13] 20.3 µM | Potency [14] 22.7 µM | Potency [17] 64.1 µM

N=C1C=CC(=C(c2ccc(N)cc2)c2ccc(N)cc2)C=C1
inactive: Potency [8] | Potency [14] | Potency [15]
active: Potency [1] 30.6 µM | Potency [3] 7.7 µM | Potency [5] 24.3 µM | Potency [6] 21.7 µM | Potency [7] 19.3 µM | Potency [9] 12.2 µM | Potency [12] 12.2 µM | Potency [13] 7.7 µM

Nc1ccc2cc(S(=O)(=O)O)cc(O)c2c1N=Nc1ccccc1C(F)(F)F
active: Potency [1] 30.6 µM | Potency [12] 30.6 µM
inactive: Potency [4] | Potency [5] | Potency [8] | Potency [9] | Potency [10] | Potency [11] | Potency [13] | Potency [14]

C[C@@H](NCCCc1cccc(C(F)(F)F)c1)c1cccc2ccccc12
inactive: Potency [1] | Potency [20] | Potency [4] | Potency [5] | Potency [8] | Potency [10] | Potency [15] | outcome [16]
active: Potency [9] 18.8 µM | Potency [11] 10.6 µM | Potency [12] 29.8 µM | Potency [13] 21.1 µM | Potency [14] 18.8 µM

O=c1c(-c2ccccc2)c1-c1ccccc1
inactive: Potency [1] | Potency [20] | Potency [4] | Potency [5] | Potency [8] | Potency [14] | Potency [15] | outcome [16] | Potency [17]
active: Potency [6] 13.3 µM | Potency [7] 11.9 µM | Potency [9] 5.96 µM | Potency [11] 10.6 µM

CC(=O)S[C@@H]1CC2=CC(=O)CC[C@]2(C)[C@H]2CC[C@@]3(C)[C@@H](CC[C@@]34CCC(=O)O4)[C@H]12
active: Potency [13] 30.6 µM
inactive: Potency [1] | PLD induction [20] 5.04% [at 1.53 µM] | Potency [4] | Potency [5] | Potency [7] | Potency [8] | Potency [10] | Potency [12] | Potency [15] | outcome [16] | Potency [17]

O=[N+]([O-])c1cc([N+](=O)[O-])c2ccc(S(=O)(=O)O)cc2c1O
active: Potency [1] 27.1 µM | Potency [6] 13.6 µM | Potency [7] 8.58 µM | Potency [12] 21.6 µM
inactive: Potency [5] | Potency [14]
